Calls of active or inactive are those of the source. Rule for the calls: active = hit-call score of the fitted dose curve at least 0.9, where 1 is the maximum; inactive = score below 0.9.
Experiments:
[1] = ATG_E_Box_CIS: Attagene CIS-FACTORIAL HepG2 Assay for human Enhancer Box (E-box) (AID 2282936); settings: HepG2 E-box cis-reporter transcription, actives raise or lower the signal
In short: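 Endogenous transcription factor activity was sensed in human HepG2 liver cells through transfected cis-promoter reporter units. After 24 h of dosing, total RNA was reverse-transcribed and reporter cDNA resolved by capillary electrophoresis.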

[2] = ATG_M_61_CIS: Attagene CIS-FACTORIAL HepG2 Assay for M61 Transcription Factor (Internal Marker) (AID 2282937); settings: HepG2 Attagene CIS-FACTORIAL M61 internal marker reporter; actives raise or lower the signal
In short: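 This endpoint serves as an internal background control within a multiplexed HepG2 cis-reporter panel. Cells are exposed for 24 h; reporter mRNA is amplified, fluorescently labelled and sized by capillary electrophoresis, with DMSO as negative control.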

[3] = ATG_EGR_CIS: Attagene CIS-FACTORIAL HepG2 Assay for human Early Growth Response 1 (EGR1) (AID 2282938); settings: HepG2 Attagene CIS-FACTORIAL EGR reporter mRNA; actives raise or lower the signal
In short: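 HepG2, transient MRTU transfection (cis promoters), 24 h compound. RNA → RT (oligo-dT) → PCR → 6-FAM labelling → HpaI cut → CE fluorescence. Bidirectional fit, DMSO baseline.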

[4] = ATG_M_19_CIS: Attagene CIS-FACTORIAL HepG2 Assay for M19 Transcription Factor (Internal Marker) (AID 2282939); settings: HepG2 Attagene CIS-FACTORIAL M19 internal marker reporter; actives raise or lower the signal
In short: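 HepG2 cells transiently transfected with cis-regulated multiple reporter transcription units were dosed for 24 h; reporter mRNA was quantified by RT-PCR, 6-FAM primer-extension labelling, HpaI digestion and capillary electrophoresis, with bidirectional fitting against DMSO baseline.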

[5] = ATG_Ets_CIS: Attagene CIS-FACTORIAL HepG2 Assay for human Erythroblast Transformation Specific (ETS) (AID 2282941); settings: HepG2 ETS cis-reporter transcription, actives raise or lower the signal
In short: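 RT-PCR/capillary electrophoresis fluorescence read-out of reporter mRNA; HepG2 transient multi-reporter transfection; 24 h compound exposure; gain or loss of signal fitted bidirectionally relative to DMSO.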

[6] = target: Hepatocyte nuclear factor 3-beta (Homo sapiens) (UniProt Q9Y261); assay: ATG_FoxA2_CIS: Attagene CIS-FACTORIAL HepG2 Assay for human Forkhead box A2 (FOXA2) (AID 2282942); settings: HepG2 cis-reporter transcription factor activity, 24 h; actives raise or lower the signal
Sequence of Hepatocyte nuclear factor 3-beta (Homo sapiens) (Q9Y261 whole entry, looked up): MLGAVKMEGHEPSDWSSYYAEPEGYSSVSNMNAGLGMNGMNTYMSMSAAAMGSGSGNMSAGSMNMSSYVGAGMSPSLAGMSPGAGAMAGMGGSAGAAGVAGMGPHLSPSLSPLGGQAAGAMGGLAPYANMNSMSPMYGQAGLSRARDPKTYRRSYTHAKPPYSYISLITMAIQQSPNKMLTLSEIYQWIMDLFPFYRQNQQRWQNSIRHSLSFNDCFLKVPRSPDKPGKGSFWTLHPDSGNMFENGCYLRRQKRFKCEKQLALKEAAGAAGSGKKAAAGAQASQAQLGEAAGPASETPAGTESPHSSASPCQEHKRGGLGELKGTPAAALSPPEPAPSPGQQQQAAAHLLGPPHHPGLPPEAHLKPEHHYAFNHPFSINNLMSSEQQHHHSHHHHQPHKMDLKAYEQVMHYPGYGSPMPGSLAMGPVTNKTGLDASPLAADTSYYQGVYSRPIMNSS
In short: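 Cells: HepG2, transient multiplex reporter transfection. Exposure 24 h. Detection: reporter-specific RT-PCR, fluorescent labelling, restriction digest, capillary electrophoresis. Analysis: bidirectional curve fit, DMSO as negative control.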

[7] = ATG_FoxO_CIS: Attagene CIS-FACTORIAL HepG2 Assay for human Forkhead box O (FoxO) (AID 2282943); settings: HepG2 Attagene cis-reporter, FoxO element, mRNA; actives raise or lower the signal
In short: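 24 h chemical exposure, HepG2 with transient cis-MRTU transfection. RNA extraction, oligo(dT) RT, reporter-specific PCR, primer-extension labelling, HpaI digestion, CE fragment analysis; bidirectional fit, DMSO baseline.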

[8] = ATG_GATA_CIS: Attagene CIS-FACTORIAL HepG2 Assay for human GATA Binding Protein (AID 2282944); settings: HepG2 GATA cis-element reporter, Attagene multiplex mRNA; actives raise or lower the signal
In short: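 HepG2 cells transiently transfected with multiplexed cis-element reporter units reflecting endogenous transcription factor activity; reporter mRNA measured after 24 h dosing by RT-PCR, 6-FAM labeling, HpaI digestion and capillary electrophoresis. Bidirectional fitting versus DMSO baseline.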

[9] = ATG_GLI_CIS: Attagene CIS-FACTORIAL HepG2 Assay for human Zinc Finger Protein GLI1 (AID 2282945); settings: HepG2, Attagene cis-factorial reporter mRNA, GLI element; actives raise or lower the signal
In short: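 HepG2 cells transiently transfected with cis-promoter multiplexed reporter units report endogenous transcription factor activity. After 24 h chemical exposure, reporter mRNA was quantified by RT-PCR, 6-FAM labelling, HpaI digestion and capillary electrophoresis, with bidirectional fitting against DMSO.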

[10] = ATG_GRE_CIS: Attagene CIS-FACTORIAL HepG2 Assay for human Glucocorticoid Response Elements (GRE) (AID 2282947); settings: HepG2 GRE cis-reporter, Attagene multiplex mRNA; actives raise or lower the signal
In short: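 Cells (HepG2) bearing transfected cis-promoter reporter transcription units were treated with chemical for 24 hours. Reporter mRNA was measured via RT-PCR with capillary electrophoresis, and activity was fitted in both directions relative to DMSO.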

[11] = ATG_ISRE_CIS: Attagene CIS-FACTORIAL HepG2 Assay for human Interferon Regulatory Factor 1 (IRF1) binding to an Interferon-Stimulated Response Element (ISRE) (AID 2282948); settings: HepG2 ISRE cis-reporter (Attagene), mRNA transcription readout; actives raise or lower the signal
In short: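 Read-out: fluorescent RT-PCR products resolved by capillary electrophoresis, reporting endogenous transcription factor activity via ISRE-driven reporter mRNA in transfected HepG2 cells dosed for 24 h; gain or loss fitted relative to DMSO.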

[12] = ATG_M_06_CIS: Attagene CIS-FACTORIAL HepG2 Assay for M06 Transcription Factor (Internal Marker) (AID 2282950); settings: HepG2 Attagene CIS-FACTORIAL M06 internal marker reporter; actives raise or lower the signal
In short: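 HepG2 cells transiently transfected with cis-regulated multiple reporter transcription units were exposed to chemical for 24 h; reporter mRNA was quantified by RT-PCR, 6-FAM primer labelling, HpaI digestion and capillary electrophoresis, fitted bidirectionally against DMSO.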

[13] = target: Hypoxia-inducible factor 1-alpha (Homo sapiens) (UniProt Q16665); assay: ATG_HIF1a_CIS: Attagene CIS-FACTORIAL HepG2 Assay for human Hypoxia Inducible Factor 1 (HIF1A) (AID 2282951); settings: HepG2 Attagene cis-factorial HIF1a reporter transcription; actives raise or lower the signal
Sequence of Hypoxia-inducible factor 1-alpha (Homo sapiens) (Q16665 whole entry, looked up): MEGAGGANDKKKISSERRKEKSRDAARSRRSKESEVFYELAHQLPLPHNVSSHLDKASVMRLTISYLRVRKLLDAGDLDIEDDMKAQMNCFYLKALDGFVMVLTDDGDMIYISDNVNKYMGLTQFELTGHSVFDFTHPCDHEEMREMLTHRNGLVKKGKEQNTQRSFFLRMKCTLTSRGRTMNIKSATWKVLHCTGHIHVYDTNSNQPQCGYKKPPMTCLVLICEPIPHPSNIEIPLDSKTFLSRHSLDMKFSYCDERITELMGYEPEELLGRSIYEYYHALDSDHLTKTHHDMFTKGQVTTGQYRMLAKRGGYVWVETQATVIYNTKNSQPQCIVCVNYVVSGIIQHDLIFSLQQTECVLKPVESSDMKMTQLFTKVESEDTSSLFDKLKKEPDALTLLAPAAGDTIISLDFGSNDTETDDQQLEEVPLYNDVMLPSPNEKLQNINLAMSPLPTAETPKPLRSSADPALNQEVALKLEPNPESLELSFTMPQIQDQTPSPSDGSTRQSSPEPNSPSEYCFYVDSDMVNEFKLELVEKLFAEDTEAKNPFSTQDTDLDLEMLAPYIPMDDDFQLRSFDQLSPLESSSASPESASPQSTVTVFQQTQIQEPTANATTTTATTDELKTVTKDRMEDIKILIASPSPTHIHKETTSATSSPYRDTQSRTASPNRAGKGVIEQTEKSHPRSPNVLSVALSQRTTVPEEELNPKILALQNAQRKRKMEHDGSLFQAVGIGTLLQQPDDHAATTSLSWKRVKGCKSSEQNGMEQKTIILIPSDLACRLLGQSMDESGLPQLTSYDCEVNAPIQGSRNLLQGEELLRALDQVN
In short: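 HepG2, transient cis-reporter library, 24 h dosing. RNA → RT (oligo dT) → PCR → 6-FAM primer extension → HpaI → CE. Bidirectional curve fit vs DMSO.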

[14] = target: Hepatocyte nuclear factor 6 (Homo sapiens) (UniProt Q9UBC0); assay: ATG_HNF6_CIS: Attagene CIS-FACTORIAL HepG2 Assay for human Hepatocyte Nuclear Factor 6 (HNF6) (AID 2282952); settings: HepG2 Attagene cis-factorial HNF6 reporter transcription; actives raise or lower the signal
Sequence of Hepatocyte nuclear factor 6 (Homo sapiens) (Q9UBC0 whole entry, looked up, the tested form may be a part): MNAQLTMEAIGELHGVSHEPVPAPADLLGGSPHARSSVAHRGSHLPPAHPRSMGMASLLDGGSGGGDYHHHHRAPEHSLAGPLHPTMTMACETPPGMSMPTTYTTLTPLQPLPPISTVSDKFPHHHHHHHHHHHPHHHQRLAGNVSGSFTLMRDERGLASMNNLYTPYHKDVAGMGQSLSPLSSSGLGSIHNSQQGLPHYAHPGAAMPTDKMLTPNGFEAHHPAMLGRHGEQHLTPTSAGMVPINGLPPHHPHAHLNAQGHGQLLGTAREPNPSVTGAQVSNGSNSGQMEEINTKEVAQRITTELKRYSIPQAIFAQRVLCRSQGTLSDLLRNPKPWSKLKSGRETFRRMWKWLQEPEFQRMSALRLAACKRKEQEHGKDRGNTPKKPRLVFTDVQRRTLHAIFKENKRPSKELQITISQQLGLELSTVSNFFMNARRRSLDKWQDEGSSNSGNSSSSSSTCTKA
In short: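 Readout: fluorescent reporter-transcript fragments resolved by capillary electrophoresis after RT-PCR, reflecting endogenous factor activity in transfected HepG2. Exposure 24 h. Gain or loss of signal fitted bidirectionally against DMSO.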

[15] = target: Heat shock factor protein 1 (Homo sapiens) (UniProt Q00613); assay: ATG_HSE_CIS: Attagene CIS-FACTORIAL HepG2 Assay for human Heat Shock Transcription Factor 1 (HSE) (AID 2282953); settings: HepG2 HSE cis-reporter, Attagene RNA transcription; actives raise or lower the signal
Sequence of Heat shock factor protein 1 (Homo sapiens) (Q00613 whole entry, looked up): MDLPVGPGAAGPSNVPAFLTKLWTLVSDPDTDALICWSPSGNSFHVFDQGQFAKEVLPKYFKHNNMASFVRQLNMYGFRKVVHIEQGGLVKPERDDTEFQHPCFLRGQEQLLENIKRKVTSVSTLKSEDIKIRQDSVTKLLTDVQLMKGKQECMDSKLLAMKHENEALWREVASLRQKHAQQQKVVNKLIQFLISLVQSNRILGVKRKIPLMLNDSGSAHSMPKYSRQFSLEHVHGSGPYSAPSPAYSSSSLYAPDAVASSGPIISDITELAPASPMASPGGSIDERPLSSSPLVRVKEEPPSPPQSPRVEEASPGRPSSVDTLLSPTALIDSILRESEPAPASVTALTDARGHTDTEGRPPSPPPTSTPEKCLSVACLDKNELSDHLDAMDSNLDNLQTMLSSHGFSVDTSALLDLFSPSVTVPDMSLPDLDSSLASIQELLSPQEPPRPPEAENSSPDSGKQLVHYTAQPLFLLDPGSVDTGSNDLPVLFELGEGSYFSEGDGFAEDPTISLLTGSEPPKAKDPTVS
In short: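 HepG2 cells transiently transfected with multiple reporter transcription units under cis-regulatory promoter control, measuring endogenous transcription factor activity. After 24 h chemical exposure, reporter mRNA quantified by RT-PCR, fluorescent labelling, HpaI digestion and capillary electrophoresis; bidirectional fit versus DMSO.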

[16] = ATG_MRE_CIS: Attagene CIS-FACTORIAL HepG2 Assay for human Metal Responsive Element (MRE) (AID 2282954); settings: HepG2 MRE cis-reporter transcription, Attagene multiplex; actives raise or lower the signal
In short: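 Cells were transfected with cis-promoter reporter transcription units, then dosed for 24 h. RNA was reverse-transcribed, amplified, fluorescently labelled and resolved by capillary electrophoresis, and activity was fitted in both directions relative to DMSO.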

[17] = ATG_PBREM_CIS: Attagene CIS-FACTORIAL HepG2 Assay for human Phenobarbital-responsive Enhancer Module (PBREM) (AID 2282955); settings: HepG2 PBREM cis-reporter, Attagene multiplexed transcription; actives raise or lower the signal
In short: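 HepG2, transient MRTU transfection, 24 h dosing; RNA → oligo(dT) RT → PCR → 6-FAM extension → HpaI → CE. Bidirectional fit vs DMSO.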

[18] = ATG_M_32_CIS: Attagene CIS-FACTORIAL HepG2 Assay for M32 Transcription Factor (Internal Marker) (AID 2282949); settings: HepG2 Attagene cis-factorial M32 reporter, mRNA; actives raise or lower the signal;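 note: background control marker of the multiplexed CIS panel rather than a real target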
In short: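 HepG2 human liver cells transiently transfected with cis-promoter-driven multiple reporter transcription units, dosed 24 h. Reporter mRNA quantified by RT-PCR, FAM-labelled primer extension, HpaI digest and capillary electrophoresis; bidirectional fit versus DMSO baseline.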

Measured: AC50

c1ccc(CN(Cc2ccccc2)Cc2ccccc2)cc1
active: [9] 100 µM
not listed: [18]
inactive: all other assays above

COC(C)(C)CCO
inactive: all assays above

CCOC(=O)C1OC1c1ccccc1 (centres undefined)
active: [1] 57 µM | [11] 33.5 µM
not listed: [14]
inactive: all other assays above

COc1ccc(CCO)cc1
active: [10] 183 µM
inactive: all other assays above

C=CC(=C)CCCC(C)(C)OC(C)=O
inactive: all assays above

CC(C)=CCCC(C)CC(=O)O (centres undefined)
inactive: all assays above

O=c1[nH]c(=O)c2cn[nH]c2[nH]1
inactive: all assays above

CCCCC(CC)COC(C)=O (centres undefined)
inactive: all assays above

CCCC(=O)c1ccccc1
inactive: all assays above

BrCc1cccc(Oc2ccccc2)c1
not listed: [10]
inactive: all other assays above

C=C(C)[C@@H]1CC=C(C)C(=O)C1
not listed: [14] | [17]
inactive: all other assays above

CCCC(=O)OCCc1ccccc1
inactive: all assays above

Cc1ccc(-c2ccccc2)cc1
not listed: [18]
inactive: all other assays above

N#Cc1ccc(CC(=O)c2cccc(C(F)(F)F)c2)cc1
active: [1] 170 µM | [15] 150 µM | [16] 100 µM
inactive: all other assays above

C=CCN(CC=C)CC=C
inactive: all assays above
